Assay results taken from PubChem BioAssay AID492947 (National Center for Advancing Translational Sciences (NCATS), 2010).
About 80 (0.02%) of roughly 330,000 compounds were called active. This is one part of a sample in which actives are shown more often than they occur. Calls come from the whole dose curve; as a rule, active = well fitted activation curve with a large enough effect; inconclusive = small, poorly fitted or top-dose-only effect; inactive = flat fitted curve, though single readings scatter. Square brackets hold non-standard residues; d marks the D form. Peptide text beside a SMILES is read from it. * marks the point of attachment. PhAc = O=C(Cc1ccccc1)*
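Note: 0% = DMSO controls and full agonism = EC100 isoproterenol or metaproterenol; nearly all actives have a fitted effect of over 65% in size.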

The compounds below were run against Beta-2 adrenergic receptor (Homo sapiens) (UniProt P07550) (assay: qHTS assay of beta-arrestin-biased ligands of beta2-adrenergic receptor). Conditions: beta-arrestin recruitment to beta2AR, cell-based reporter; series mostly up to 46.1 µM; activation: at the top concentration.
Beta-2 adrenergic receptor (Homo sapiens), sequence (P07550 whole entry, looked up): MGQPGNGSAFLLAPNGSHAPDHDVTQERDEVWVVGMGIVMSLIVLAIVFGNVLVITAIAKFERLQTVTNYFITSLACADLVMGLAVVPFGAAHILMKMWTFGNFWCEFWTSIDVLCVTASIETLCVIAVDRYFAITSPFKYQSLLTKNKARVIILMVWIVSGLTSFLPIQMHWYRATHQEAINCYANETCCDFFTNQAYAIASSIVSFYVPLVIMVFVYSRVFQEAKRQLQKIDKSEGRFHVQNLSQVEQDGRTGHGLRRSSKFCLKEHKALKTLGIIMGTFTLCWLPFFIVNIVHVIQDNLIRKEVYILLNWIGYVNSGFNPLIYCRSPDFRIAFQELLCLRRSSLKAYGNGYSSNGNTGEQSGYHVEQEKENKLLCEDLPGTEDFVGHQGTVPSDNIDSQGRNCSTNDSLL
Source text: NIH Molecular Libraries Probe Production Network [MLPCN]
NIH Chemical Genomics Center [NCGC]
PI: Bryan Roth and Bob Lefkowitz
The concept of biased agonism is an emerging concept of molecular pharmacology which proposes that seven transmembrane receptors (7TMRs) or G protein-coupled receptors (GPCRs), exist in multiple signaling conformations and complexes and that ligands (either agonists or antagonists) can induce signaling biased responses for distinct signal transduction cascades.
Furthermore, accumulating evidence over the last decade has drawn attention to a novel function of beta-arrestins as signal transducers that scaffold various signaling molecules upon activation of 7TMRs. […] This beta-arrestin-biased signaling presumably leads to distinct physiological outcomes from those by G protein activation.
Additionally, the active receptor conformations which […] on this beta-arrestin signaling are likely different from those activating G protein signaling
The goal of this screening project will be to discover and optimize novel beta-arrestin-biased ligands for beta2-AR signaling. A luminescent cell-based assay for beta2-AR-mediated agonism, known as the Tango assay, has been validated in which ligand binding of a recombinant beta2-AR and subsequent recruitment of a recombinant beta-arrestin lead to the release of the transcriptional activator tTA, which upregulates transcription of a tTA-responsive luciferase gene. […] Compounds were screened as a concentration-titration series that ranged from 46 microM to 0.6 nM.
NCGC Assay Protocol Summary:
Tango cells were dispensed into white, solid, tissue-culture-treated 1536-well plates at 1500 cells/well in DMEM, containing 1% fetal bovine serum (FBS). Then, 23 nL of compounds or DMSO were delivered to each well using a pin tool. Plates were incubated at 37 degrees C, 5% CO2 for 18 hr. Then 2.5 uL luminescent substrate mix (in-house prepared: 150 mM Tris-Cl, pH 7.6, 3 mM MgCl2, 1% Triton X-100, 5 mM DTT, 0.5 mM CoA, 0.15 mM ATP, 0.44 mM D-luciferin, final concentrations) was added to each well. Plates were then incubated for 15 minutes at room temperature, and subsequently measured on a ViewLux plate reader for luminescent signal using a clear filter with a 10 second exposure and 2x binning. The %Activity was determined from the corrected luminescence values.
Concentration-response curves were fitted to the signals arising from the resulting luminescence. The concentration-effect curves were then classified based on curve quality (r2), response magnitude and degree of measured activity, and compounds were subsequently categorized based on their curve class.
Keywords: biased agonism, beta2-AR, beta-arrestin, GPCR, 7TMR, Tango, luminescence, MLSMR, MLPCN, NIH Roadmap, qHTS, NCGC
For `CC(=O)Nc1ccc(S(=O)(=O)Nc2ccc(-c3ccc4nnc(C)n4n3)cc2)cc1`, the “activation” value was -0.447% (inactive).
In the case of `CC(OC(=O)CNS(=O)(=O)/C=C/c1ccccc1)C(=O)Nc1ccc(S(=O)(=O)N2CCCC2)cc1` (configuration not stated), the “activation” value is reported as -0.924% (inactive).
For `Cn1c(SCC(=O)N2CCCC2)nnc1-c1cccs1`, the “activation” value was 0.281% (inactive).
For `CCCn1c(C(Cc2ccccc2)NC(=O)COC)nc2ccccc21` (configuration not stated), the “activation” value was 0.278% (inactive).
For `COc1ccc(C(C)=O)cc1CN1C(=O)NC2(CCCCC2C)C1=O` (configuration not stated), the “activation” value was -0.794% (inactive).
`Cc1cccc(C)c1N1C(=O)CN(Cc2ccccc2)C1=S` was tested, and the “activation” value was -0.274% (inactive).
In the case of `CC1CC1C(=O)OCC(=O)Nc1cccc(F)c1` (configuration not stated), the “activation” value is reported as -0.288% (inactive).
`Cc1csc2ncc(C(=O)N(Cc3ccccc3)c3ccccn3)c(=O)n12` was tested, and the “activation” value was -0.435% (inactive).
With `CCc1ccc(-c2nc(SCC(=O)NC3CCCC3)n[nH]2)cc1` the “activation” value was 0.447% (inactive).
For `O=C(Nc1ccccc1F)C1C2C=CC3(O2)C1C(=O)N(c1cccnc1)C3C(=O)NC1CCCCC1` (configuration not stated), the “activation” value was -0.119% (inactive).
In the case of `O=C(COC(=O)Cc1ccc(Br)cc1)Nc1ccc(N2CCOCC2)cc1`, the “activation” value is reported as 0.283% (inactive).
With `O=C1CSc2ccc(S(=O)(=O)NCc3ccccc3)cc2N1` the “activation” value was 0.128% (inactive).
`COCCn1c(SCC(=O)Nc2cc(OC)ccc2OC)nc2c(c1=O)SC(C)C2` (configuration not stated) was tested, and the “activation” value was -0.395% (inactive).
For `Cc1ccc(S(=O)(=O)N2CCN(C(=O)CCC(=O)NC3CCCc4ccccc43)CC2)cc1` (configuration not stated), the “activation” value was -0.327% (inactive).
For `CCn1c(CC(=O)Nc2ccc(C)cc2)nnc1SCC(=O)Nc1nc(C)cs1`, the “activation” value was -1.04% (inactive).
`CCCOc1ccc(Cc2c(Cl)nc(SC)nc2NC)cc1` was tested, and the “activation” value was 0.211% (inactive).
With `CCOC(=O)c1c(-c2cccc(N)c2)cn2ccccc12` the “activation” value was -0.239% (inactive).
`CCCOC1CCCN(C(=O)c2cc(COc3cncc(Cl)c3)on2)C1` (configuration not stated) was tested, and the “activation” value was 0.0549% (inactive).
For `CCc1ccc2oc(=O)cc(CN3CCCCC3C)c2c1` (configuration not stated), the “activation” value was 0.329% (inactive).
In the case of `CCN(C(=O)COC(=O)c1c(NC(C)=O)sc(C)c1C)C1CCS(=O)(=O)C1` (configuration not stated), the “activation” value is reported as -0.227% (inactive).
With `CCCCOC(=O)Nc1nccs1` the “activation” value was 0.2% (inactive).
In the case of `COc1ccc(OC)c(CNC(=O)c2cc(=O)[nH]c3ccc(S(=O)(=O)N4CCCC4)cc23)c1`, the “activation” value is reported as 0.0882% (inactive).
`Cc1cc(Cl)ccc1NC(=S)N1CCC(C(N)=O)(N2CCCCC2)CC1` was tested, and the “activation” value was -0.676% (inactive).
With `Cc1ccc(C2(C)NC(=O)N(CC(=O)N3CC(=O)Nc4ccccc43)C2=O)cc1` (configuration not stated) the “activation” value was -0.447% (inactive).
For `CCc1cccc(C)c1NC(=O)COC(=O)CC1CCCC1`, the “activation” value was -0.1% (inactive).
`CCOC(=O)N1CCC(N(CCOC)C(=O)Nc2ccc(C)c(C)c2)CC1` was tested, and the “activation” value was -1.07% (inactive).
For `CC1(c2ccc(Cl)cc2Cl)NC(=O)N(CC(=O)Nc2cccnc2Cl)C1=O` (configuration not stated), the “activation” value was 0.107% (inactive).
For `CCOC(=O)Cn1c(O)c(N=NC(=O)CNC(=O)Cc2ccccc2)c2ccccc21`, the “activation” value was 0.315% (inactive).
For `CC(OC(=O)CN1C(=O)c2ccccc2C1=O)C(=O)c1ccccc1` (configuration not stated), the “activation” value was -0.0877% (inactive).
For `O=C(CCNC(=O)c1ccccc1Cl)NN=Cc1ccco1`, the “activation” value was -1.11% (inactive).
With `CCOC(=O)C1=C(c2ccccc2)N=C2SCC(=O)N2C1c1ccc(O)c(OC)c1` (configuration not stated) the “activation” value was -1.68% (inactive).
In the case of `NC(=O)c1ccsc1NC(=O)COC(=O)Cc1n[nH]c(=O)c2ccccc12`, the “activation” value is reported as -0.009% (inactive).
In the case of `COc1ccc(OC)c(NC(=O)c2sc3nc(C)cc(C)c3c2N)c1`, the “activation” value is reported as 0.456% (inactive).
For `COC(=O)C(C)n1cnc2c(nnn2-c2ccc(F)cc2)c1=O` (configuration not stated), the “activation” value was -1.45% (inactive).
In the case of `COC(=O)CN1C(=O)C(C)(C)Oc2ccc(C(=O)Nc3cccc(OC)c3)cc21`, the “activation” value is reported as 0.44% (inactive).
With `OC(COCC1COc2ccccc2O1)CN1CCN(c2ccc(F)cc2)CC1` (configuration not stated) the “activation” value was -0.322% (inactive).
With `COc1cc(C)c(C(C)C)cc1S(=O)(=O)n1ccnc1` the “activation” value was 0.444% (inactive).
In the case of `O=S(=O)(NC1CCCCC1)c1ccc(F)c2ccccc12`, the “activation” value is reported as -0.345% (inactive).
In the case of `CC(C)C[C@@H](NC(=O)[C@H]1CCCN1C(=O)Cc1ccccc1)C(N)=O` (PhAc-[dP]-[dL]-NH2), the “activation” value is reported as 0.667% (inactive).
In the case of `Cc1noc(C)c1C(=O)OCC(=O)N1CCN(S(=O)(=O)c2ccc3ccccc3c2)CC1`, the “activation” value is reported as -0.677% (inactive).
For `COc1cccc(N(CC(=O)NC2CCCC2)C(=O)CCCC(=O)Nc2ccccn2)c1`, the “activation” value was -0.143% (inactive).
`O=C(O)C1CCCN1S(=O)(=O)c1ccc2c(c1)CCC2` (configuration not stated) was tested, and the “activation” value was -0.269% (inactive).
For `COc1ccc(/C(O)=C2/C(=O)C(=O)N(CC3CCCO3)C2c2ccc(OC)c(OC)c2)cc1` (configuration not stated), the “activation” value was -0.248% (inactive).
With `CCCOc1ccc(-c2c(C(=O)N/N=C/c3ccco3)nnn2-c2nonc2N)cc1` the “activation” value was -0.534% (inactive).
In the case of `C=C1CCN([C@H](C(=O)NCc2cc(OC)c(OC)c(OC)c2)C(C)C)S(=O)(=O)c2ccccc21`, the “activation” value is reported as 0.37% (inactive).
`C/C=C/C(=O)Nc1nnc(C(C)C)s1` was tested, and the “activation” value was 0.101% (inactive).
For `CCOC(=O)C1CCN(Cc2coc3ccc(Cl)cc3c2=O)CC1`, the “activation” value was -0.282% (inactive).
With `NC1=NC2(CCCCC2)N(c2ccc(F)cc2F)C(N)=N1` the “activation” value was 0.0396% (inactive).
In the case of `CCn1cc(C(=O)Nc2cc(C)ccc2C)c(=O)c2ccc(C)nc21`, the “activation” value is reported as 0.25% (inactive).
For `COc1ccccc1N1CC(C(=O)Nc2nnc(SCC(=O)NC(C)C)s2)CC1=O` (configuration not stated), the “activation” value was -0.293% (inactive).
In the case of `O=C(O)c1cccnc1Sc1ncnc2sc3c(c12)CCC3`, the “activation” value is reported as -0.363% (inactive).
`C=CCN(c1ccccc1C(=O)NCC(=O)OCC)S(=O)(=O)c1ccc(C)cc1` was tested, and the “activation” value was -0.554% (inactive).
